CHRM1 antagonist: antagonists of human M1 muscarinic receptor; P11229; CHO-K1 hM1, Fluo-8 calcium fluorescence, ACh EC80 antagonist; inhibition, % at 3 µM; 1.3% of 360,000 active; AID 588852;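 active = percent inhibition above its own plate's cutoff, namely the mean of that plate's compound wells plus 3 SD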;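 note: peak over basal fluorescence ratio during 140 s after agonist addition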
Target sequence (P11229 whole entry, looked up): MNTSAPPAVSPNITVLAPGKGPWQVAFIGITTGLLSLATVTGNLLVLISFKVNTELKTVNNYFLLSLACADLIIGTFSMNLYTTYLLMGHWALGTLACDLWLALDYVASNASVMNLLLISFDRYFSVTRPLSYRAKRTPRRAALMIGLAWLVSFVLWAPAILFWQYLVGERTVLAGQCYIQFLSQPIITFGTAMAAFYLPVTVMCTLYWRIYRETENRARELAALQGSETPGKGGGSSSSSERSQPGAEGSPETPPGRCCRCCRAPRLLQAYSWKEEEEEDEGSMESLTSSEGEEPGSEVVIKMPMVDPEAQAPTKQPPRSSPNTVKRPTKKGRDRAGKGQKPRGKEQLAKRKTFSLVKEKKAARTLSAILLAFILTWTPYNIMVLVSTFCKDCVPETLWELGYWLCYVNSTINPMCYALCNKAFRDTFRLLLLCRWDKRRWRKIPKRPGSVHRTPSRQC
CHO-K1 Ca antag: nonselective inhibitor or artifact in parental CHO-K1 cells. ATP-induced calcium, Fluo-8 fluorescence. AID 602250. 0.6% of 360,000 active. inhibition, % at 3 µM;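 active = inhibition above a per-plate cutoff, the plate's mean sample inhibition plus 3 SD, cut at about 24% in these data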
M1 ag parental: nonselective activator or artifact in parental CHO-K1 cells. Fluo-8 calcium fluorescence; scaled to maximal ATP response, vehicle zero. activation, % at 3 µM. 0.48% of 360,000 active; in the data active = activation above about 15%;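 note: untransfected CHO-K1 host cells lacking M1 receptor as counterscreen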
M1 PAM: human CHRM1 positive allosteric modulation; CHO-K1 hM1, Fluo-8 calcium fluorescence, ACh EC20; 0% = ACh EC20, 100% = maximal ACh; activation, % at 3 µM; 0.088% of 360,000 active; AID 588819; in the data active = activation above about 19%, passing the limit was not always enough
M1 PAM parental: counter-screen for M1 PAMs: effect in parental CHO-K1 cells; ATP EC20, Fluo-8 calcium fluorescence; 0% at ATP EC20, 100% at ATP max; activation, % at 3 µM; 0.02% of 360,000 active; AID 602247;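 active = activation above the run cutoff, the mean activation of all test compounds plus 3 SD, cut at about 40% in these data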;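 note: peak over basal fluorescence ratio in a 140 s read after ATP addition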
CHRM1 agonist: agonists of human M1 muscarinic receptor; CHO-K1 hM1, Fluo-8 calcium fluorescence, agonist mode; 0% DMSO, 100% acetylcholine EC100; activation, % at 3 µM; P11229; 0.33% of 360,000 active;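 active = activation above the run's mean compound activation plus 3 SD, cut at about 16% in these data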;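 note: peak over basal fluorescence ratio within a 140 s kinetic read after compound addition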
Each line names hits and unclear results; the compound was inactive in the other large screens. The list is not random: actives were taken first. Their share in the collection is about 2.4%.

O=C(CCC(=O)N1CCN(C2CCCCC2)CC1)Nc1nnc(C(F)(F)F)s1	none
Cc1noc(C)c1COc1ccc(C(=O)OC(C)C(=O)Nc2ccc(S(=O)(=O)N3CCOCC3)cc2)cc1 (configuration not stated)	M1 ag parental 17
Cn1cnnc1SCC(=O)Nc1ccc(Cl)cn1	CHO-K1 Ca antag 33
c1ccc(Oc2ccc(-c3ccn[nH]3)cc2)cc1	none
Cc1cccc[n+]1CC(=O)Nc1ccc([N+](=O)[O-])cc1Cl	CHRM1 antagonist 36
CN(NC(=O)C(=O)NCc1ccco1)C(=O)Nc1ccc(Cl)cc1	CHO-K1 Ca antag 27
Nc1nc2ccccc2cc1C(=O)NCc1ccc(Cl)cc1Cl	none (no result: CHRM1 antagonist, M1 PAM, CHRM1 agonist)
COc1ccc(CN2CCN(S(=O)(=O)c3ccc(NC(C)=O)cc3)CC2)cc1OC	none
COc1cccc(C(NC(C)=O)c2nc(-c3cccc(C(=O)O)c3)cs2)c1 (configuration not stated)	none
Fc1ccc2[nH]c3c(N4CCN(c5ccccc5)CC4)ncnc3c2c1	CHRM1 antagonist 54, CHO-K1 Ca antag 27
CC(=O)c1ccc(NC(=O)Cn2cnc(S(=O)(=O)N3CCc4ccccc43)c2)cc1	CHO-K1 Ca antag 25
FC(F)(F)c1cnc(NNC(=S)Nc2ccccc2Cl)c(Cl)c1	M1 ag parental 16
O=C(Nc1cccc(NC(=O)c2ccccc2Cl)c1)c1ccc([N+](=O)[O-])o1	M1 ag parental 17.0
Cc1ccc(C(C)C)c(OCCNCCc2ccccc2)c1	CHRM1 antagonist 30
Cc1ccc(OCCn2cc(/C(N)=N/O)c3ccccc32)cc1C	CHO-K1 Ca antag 28
COC(=O)c1ccc(C)c(NC(=O)COC(=O)C2CC3CCCC(C2)C3=O)c1 (configuration not stated)	none
O=C(CSc1nnc(-c2cccnc2)s1)Nc1ccnc2ccccc12	CHRM1 antagonist 34, CHO-K1 Ca antag 26
CN1CCCC(OC(=O)c2ccc(Cl)cc2)C1 (configuration not stated)	none
CC(=O)N1CCc2[nH]c3ccccc3c2C1	none
O=C(NNC(=O)c1cc(-c2cccnc2)nc2ccccc12)Nc1ccc(Cl)cc1	CHRM1 antagonist 63, CHO-K1 Ca antag 29
COC(=O)c1ccc(NC(=O)Nc2ccc(F)c(Cl)c2)cc1	CHRM1 antagonist 32.4, M1 ag parental 15.4
COc1cccc(N2C(=O)CC(N3CCN(CCN=CC4=C(O)CC(C)(C)CC4=O)CC3)C2=O)c1 (configuration not stated)	M1 ag parental 19
CC1=C(C(=O)N(C)C)CC(CC(=O)NCCCCc2ccccc2)C(=O)N1Cc1ccccc1 (configuration not stated)	CHRM1 agonist 35
c1ccc2c3c([nH]c2c1)CCNC3	CHRM1 agonist 27
Cc1ccc(C(=O)NCCc2nc3ccccc3[nH]2)cc1[N+](=O)[O-]	CHO-K1 Ca antag 24
C=CCOc1ccc(/C=C/C(=O)OCC(=O)Nc2c(C)n(C)n(-c3ccccc3)c2=O)cc1	CHO-K1 Ca antag 39
C=CCN1C(=O)C2(OCCO2)c2cc(C)ccc21	none
CCOc1ccc(NC(=O)CSc2ncn[nH]2)cc1	none
Cc1ccccc1N1CCN(C2CCCN(C(=O)CCC(=O)N(C)C)C2)CC1 (configuration not stated)	none
Cc1cccc(CNc2ccc(C(CC(N)=O)NC(=O)c3cccc(Br)c3)cc2[N+](=O)[O-])c1 (configuration not stated)	none
CCc1ccc(N(CC(=O)NC2CCCC2)C(=O)CCC(=O)Nc2ccccn2)cc1	none
O=C(C1=NOC(CNc2ncc(C(F)(F)F)cc2Cl)C1)N1CCOCC1 (configuration not stated)	none
Fc1ccc(Cn2cc(C(=S)N3CCOCC3)c3ccccc32)cc1	M1 ag parental 23
CCOC(=O)Cc1c(C)nc(Cc2ccc(OC(C)C)cc2)[nH]c1=O	none
O=Nc1c(O)n(Cc2ccc(Cl)cc2)c2ccccc12	M1 PAM 22, CHRM1 agonist 18
COc1ccc(N2CCN(C(=O)CCS(=O)(=O)c3ccc(OC)cc3)CC2)cc1	none
CCOC(=O)C1CCCN(C(=O)CCn2nnnc2CN2CCOCC2)C1 (configuration not stated)	CHRM1 agonist 32
CC12CCC(=O)C=C1CCC1C2CCC2(C)C(C(=O)CO)CC(O)C12 (configuration not stated)	none
COC(=O)c1[nH]c2cc(OC)ccc2c1NC(=O)CCN1CCN(c2ccccc2)CC1	none
